Test results from PubChem BioAssay (NCATS).
Where “and” joins values, the source holds several entries; their conditions need not be identical. Equal entries are not always repeated. Records with an inconclusive call do not appear. A call without a number means that no potency is given here. Values without a mark were called inactive. Calls of active or inactive are those of the source. Calls follow the shape of the dose curve; as a rule, active = well fitted curve in the direction sought with a large enough effect; inconclusive = small, poorly fitted or top-dose-only effect, or another doubt; inactive = no such curve, though single readings can be large; an effect the other way counts as inactive or inconclusive.

Key:
[1] = target: Cellular tumor antigen p53 (Homo sapiens) (UniProt P04637); test: Primary qHTS for small molecule compounds that upregulate eGFP-tagged delta133p53alpha (in N-terminal) cells. (AID 2060322); settings: NCI-H358 eGFP-delta133p53alpha fluorescence, 24 h; activation: active compounds read high; also: nearly all actives have a fitted effect of over 75% in size; also: potency is read from the fitted curve at half-maximal effect; as to activation: series mostly up to about 56 µM
Sequence of Cellular tumor antigen p53 (Homo sapiens) (P04637 whole entry, looked up): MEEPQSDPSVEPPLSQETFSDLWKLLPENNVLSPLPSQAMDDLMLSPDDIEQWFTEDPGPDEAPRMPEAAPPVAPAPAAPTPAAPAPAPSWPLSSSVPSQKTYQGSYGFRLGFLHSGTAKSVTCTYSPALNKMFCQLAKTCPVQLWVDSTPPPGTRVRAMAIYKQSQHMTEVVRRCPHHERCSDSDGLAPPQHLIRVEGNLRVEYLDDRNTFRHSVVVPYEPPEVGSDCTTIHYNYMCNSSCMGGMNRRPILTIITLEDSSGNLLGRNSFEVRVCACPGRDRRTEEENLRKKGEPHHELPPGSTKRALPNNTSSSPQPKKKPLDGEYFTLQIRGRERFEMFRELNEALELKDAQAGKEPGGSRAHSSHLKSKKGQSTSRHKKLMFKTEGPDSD
In short: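 NCI-H358 cells pre-induced 24 h with 10 ng/ml doxycycline to express N-terminal eGFP-delta133p53alpha, then dosed 24 h at 37C without doxycycline; fixed, Hoechst-stained, GFP intensity by laser scanning cytometry, normalized to DMSO (0%) and 57.5 uM 5-azacytidine (100%).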

[2] = target: Aldehyde dehydrogenase, mitochondrial (Homo sapiens) (UniProt P05091); test: qHTS for Inhibitors of the Aldehyde Dehydrogenase Family (ALDH2) Primary screen (AID 2061308); also: nearly all actives have a fitted effect of over 55% in size
[3] = target: Retinaldehyde dehydrogenase 3 (Homo sapiens) (UniProt P47895); test: qHTS for Inhibitors of the Aldehyde Dehydrogenase Family (ALDH1A3) Primary screen (AID 2061315)
[4] = BET inhibitor-based combinations targeting novel dependencies in MECOM-rearranged (r) AML: SET-2 cell line (AID 2202231); settings: SET-2 AML cells viability, CellTiter-Glo luminescence, 48 h; viability: active compounds read low, concentration not given here; also: nearly all actives have a fitted effect of over 35% in size; also: potency is read from the fitted curve at half-maximal effect
In short: (§1)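 Luminescent ATP readout (CellTiter-Glo) after 48 hr drug exposure gives viability. Curves span 11 concentrations and are normalized to DMSO and empty wells. Activity is reported as area under the curve and its Z-transform within each cell line.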

[5] = BET inhibitor-based combinations targeting novel dependencies in MECOM-rearranged (r) AML: MV-4-11 cell line (AID 2202233); also: nearly all actives have a fitted effect of over 45% in size; also: potency is read from the fitted curve at half-maximal effect
In short: (§2)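 Luminescent ATP readout (CellTiter-Glo, 15 min at room temperature) after 48 hr drug exposure gave viability. Dose-response curves, normalized to DMSO and empty-well controls, were summarized as area under the curve and its mean-centred Z-score.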

[6] = BET inhibitor-based combinations targeting novel dependencies in MECOM-rearranged (r) AML: HNT-34 cell line (AID 2202234); also: nearly all actives have a fitted effect of over 35% in size; also: potency is read from the fitted curve at half-maximal effect
In short: as §2

[7] = BET inhibitor-based combinations targeting novel dependencies in MECOM-rearranged (r) AML: UCSD-AML1 cell line (AID 2202235); also: nearly all actives have a fitted effect of over 40% in size; also: potency is read from the fitted curve at half-maximal effect
In short: as §2

[8] = BET inhibitor-based combinations targeting novel dependencies in MECOM-rearranged (r) AML: AML-194 cell line (AID 2202237; also: nearly all actives have a fitted effect of over 40% in size; also: potency is read from the fitted curve at half-maximal effect)
In short: as §1

[9] = BET inhibitor-based combinations targeting novel dependencies in MECOM-rearranged (r) AML: AML-191 cell line (AID 2202236; also: nearly all actives have a fitted effect of over 35% in size; also: potency is read from the fitted curve at half-maximal effect)
In short: as §1

| SMILES | activation [1] | Potency [2] | Potency [3] | Potency [4] | Potency [5] | Potency [6] | Potency [7] | Potency [8] | viability [4] | Potency [9] | Potency [1] |
| --- | --- | --- | --- | --- | --- | --- | --- | --- | --- | --- | --- |
| FC(F)(F)c1ccc(/C=C/c2nc(COc3ccc(CCCCn4ccnn4)cc3)co2)cc1 | 18.8% | inactive | inactive | 0.0742 µM (active) | 0.0295 µM (active) | inactive | inactive | inactive |  |  |  |
| Cc1cc(CS(=O)(=O)c2ccccc2)cc(OCc2ccc(CN3CCC[C@@H]3CO)cc2)c1 | 3.67% | inactive | inactive |  | 10.5 µM (active) |  |  | 18.6 µM (active) | 87.8% |  |  |
| NC(=O)c1ccc(N(C(N)=O)c2c(F)cccc2F)nc1-c1ccc(F)cc1F | 24.3% and 1.79% | inactive | inactive |  | inactive | inactive | inactive | inactive | 106% | inactive |  |
| Cn1nccc1Nc1nccc(-c2ccn([C@H](CO)c3ccc(Cl)c(F)c3)c(=O)c2)n1 | -22.3% | inactive | inactive |  | 16.6 µM (active) |  | 16.6 µM (active) |  | 72.4% |  |  |
| Cn1ncnc1[C@H]1c2n[nH]c(=O)c3cc(F)cc(c23)N[C@@H]1c1ccc(F)cc1 | -4.3% and 20.1% | inactive | inactive | 3.72 µM (active) | 0.0332 µM (active) | 0.166 µM (active) |  | 1.86 µM (active) |  |  |  |
| O=C(O)c1ccc(CCCc2ccc(OCCc3ccc(F)cc3)cc2)o1 | -3.57% | inactive | inactive | 20.9 µM (active) |  | inactive | inactive |  |  | inactive |  |
| COc1cc2ncnc(Oc3cccc(NC(=O)Nc4cc(C(C)(C)C(F)(F)F)on4)c3)c2cc1OC |  | inactive | inactive |  | 0.662 µM (active) | 0.209 µM (active) |  | inactive | 104% |  | 23.9 µM (active) |
| O=C(O)CCCc1c[nH]c2ccccc12 | -8.68% and -9% | inactive | inactive |  |  | inactive | inactive | inactive | 116% | inactive |  |
| CC[C@@H]1C(=O)N(C)c2cnc(Nc3ccc(C(=O)NC4CCC(N5CCN(CC6CC6)CC5)CC4)cc3OC)nc2N1C(C)C (some centres not stated) | -21.7% | inactive | inactive | 0.148 µM (active) | 0.118 µM (active) |  |  | 0.0934 µM (active) |  | 0.166 µM (active) |  |
| CCOc1cc(C(=O)Nc2ccc(Cl)c(-c3nc4ccccc4[nH]3)c2)cc(OCC)c1OCC | 1.25% and 5.73% | inactive | inactive | 18.6 µM (active) | 16.6 µM (active) |  |  | inactive |  |  |  |
| O=c1[nH]c(-c2ccc(C(F)(F)F)cc2)nc2c1CSCC2 | 25.7% and -15.7% | inactive | inactive |  |  | inactive | inactive | inactive | 95.3% | inactive |  |
| COc1cc(Nc2nc3ccccc3nc2NS(=O)(=O)c2ccc(NC(=O)c3ccc(C)c(OC)c3)cc2)cc(OC)c1 | -16.4% and -17% | inactive | inactive |  | inactive | inactive | inactive | inactive | 111% |  |  |
| O=C(NOCC(O)CO)c1ccc(F)c(F)c1Nc1ccc(I)cc1F (configuration not stated) | 0.955% | inactive | inactive |  |  | 0.209 µM (active) |  |  | 80.7% |  |  |
| Cc1n[nH]c(C)c1Cc1sc2c(c1C(=O)N1C[C@H](O)CO1)c(=O)n(C)c(=O)n2CC(C)C | 19.3% and -2.33% | inactive | inactive |  | inactive | inactive | inactive | inactive | 111% | inactive |  |
| COc1cc2c(N3CCN(C(=O)Nc4ccc(OC(C)C)cc4)CC3)ncnc2cc1OCCCN1CCCCC1 | 54% and 21.4% | inactive | inactive |  | 0.59 µM (active) |  | 16.6 µM (active) | 23.5 µM (active) | 95.3% |  |  |
| CN(C)C(=O)c1ccc(S(=O)(=O)c2ccc(NC(=O)[C@@](C)(O)C(F)(F)F)c(Cl)c2)cc1 | 17.9% and -11.6% | inactive | inactive | 7.42 µM (active) | 4.68 µM (active) |  | inactive |  |  |  |  |
| O=C(NOCC1CC1)c1ccc(F)c(F)c1Nc1ccc(I)cc1Cl | 13% and 35.6% and 22.3% | inactive | inactive | 23.5 µM (active) |  | 8.33 µM (active) | 16.6 µM (active) |  |  |  |  |
| COc1ccc(C(=O)C2CCN(CC(=O)N(Cc3nc4c(c(=O)[nH]3)COCC4)CC3CC3)CC2)cc1 | 25.7% | inactive | inactive |  | inactive | inactive |  | inactive | 110% |  |  |

| SMILES | activation [1] | Potency [2] | Potency [3] | Potency [4] | Potency [5] | Potency [6] | Potency [7] | Potency [8] | viability [4] | Potency [9] | Potency [1] |
| --- | --- | --- | --- | --- | --- | --- | --- | --- | --- | --- | --- |
| COc1cc2nccc(Oc3ccc(NC(=O)NC4CC4)c(Cl)c3)c2cc1C(N)=O |  | inactive | inactive | 18.6 µM (active) | 2.09 µM (active) | 9.34 µM (active) |  |  |  | 20.9 µM (active) | 26.9 µM (active) |
| CN1CCN(c2ccc(-c3cccc(CN4CCOCC4)c3)cc2NC(=O)c2c[nH]c(=O)cc2C(F)(F)F)CC1 | -14.5% | inactive | inactive |  | 12.9 µM (active) |  | inactive | inactive | 120% | inactive |  |
| NC(=O)c1cnc(-c2ccc(C3(N)CCC3)cc2)c(-c2ccccc2)c1 | 29% and -2.68% | inactive | inactive |  | 3.32 µM (active) |  | 1.32 µM (active) | inactive | 104% | inactive |  |
| Cc1ccc(S(=O)(=O)Cc2nc(-c3ccc(C(=O)NCc4cccnc4)cc3)oc2C)cc1 | 26.3% | inactive | inactive | 18.6 µM (active) | 0.132 µM (active) | 0.0263 µM (active) |  |  |  | 0.0235 µM (active) |  |
| CNc1nc(Nc2cnn([C@H]3CCN(C4COC4)C[C@@H]3F)c2Cl)ncc1C(F)(F)F | -10.7% and -17.9% | inactive | inactive |  | 1.32 µM (active) |  |  | inactive | 94.3% | 16.6 µM (active) |  |
| CC[C@H](NC(=O)[C@H](CS(=O)(=O)CC1CC1)N[C@@H](c1ccc(F)cc1)C(F)(F)F)C(=O)C(=O)NC1CC1 | 21.7% | inactive | inactive |  |  | inactive | inactive | inactive | 112% | inactive |  |
| COCCNCc1ccc(-c2cc3nccc(Oc4ccc(NC(=O)C5(C(=O)Nc6ccc(F)cc6)CC5)cc4F)c3s2)nc1 |  | inactive | inactive | 13.2 µM (active) |  | 2.95 µM (active) | 8.33 µM (active) | 5.25 µM (active) |  | 8.33 µM (active) | 19 µM (active) |
| O=C1CCCC2=C1C(c1[nH]ncc1Cl)N=C(Nc1nc3ccccc3o1)N2 (configuration not stated) | -17.4% and 19.7% | inactive | inactive |  | 10.5 µM (active) |  |  | inactive | 78.9% | 16.6 µM (active) |  |
| Oc1ccc([C@@H]2Oc3ccc(O)cc3[C@@H]3CCC[C@@H]32)cc1 | 23.4% | inactive | inactive | 18.6 µM (active) | 13.2 µM (active) | 9.34 µM (active) | 5.9 µM (active) | 7.42 µM (active) |  | 5.9 µM (active) |  |
| O=C(Nc1ccc(F)c(C(F)(F)F)c1)Nc1nnc(-c2ccncc2)s1 | -20.5% and 5% | inactive | inactive |  |  | inactive | inactive | inactive | 100% | inactive |  |
| Cc1ncc(Cl)cc1NCc1ccc(C(=O)NC(CC2CCCC2)C(=O)NC2CC2)s1 (configuration not stated) | 3% | inactive | inactive |  | 18.6 µM (active) |  | 0.833 µM (active) |  | 107% | 5.9 µM (active) |  |
| COc1cc2c(cc1OC)CN(CCc1ccc(NC(=O)c3cc(OC)c(OC)cc3NC(=O)c3cnc4ccccc4c3)cc1)CC2 | 1.67% | inactive | inactive |  | inactive | inactive | inactive | inactive | 119% | inactive |  |
| O=C(Cc1ccc(-c2ccc(OCCN3CCOCC3)cc2)cn1)NCc1ccccc1 | 20.5% | inactive | inactive | 0.166 µM (active) | 0.118 µM (active) |  | 0.118 µM (active) | 0.0934 µM (active) |  | 0.0934 µM (active) |  |
| Cc1c(Cn2c(C)nc3c(C(=O)O)cc(N4CCOCC4)cc32)cccc1C(F)(F)F | -0.853% and -13.4% | inactive | inactive |  | 4.68 µM (active) | 5.9 µM (active) |  | inactive | 98.9% |  |  |
| Cn1cc(-c2ccc3c(c2)CCN3C(=O)Cc2cccc(C(F)(F)F)c2)c2c(N)ncnc21 | -11.6% | inactive | inactive |  | 9.34 µM (active) |  |  | inactive | 105% | 18.6 µM (active) |  |
| CN(C)CC(C)(C)CNc1nn2c(-c3ccccc3)nnc2cc1C1CCC1 | -1.72% and 7.14% | inactive | inactive |  | inactive |  | inactive | inactive | 113% | inactive |  |
| Cn1cnc2c(F)c(Nc3ccc(Br)cc3F)c(C(=O)NOCCO)cc21 | 64.2% and -20.5% | inactive | inactive |  |  | 0.0235 µM (active) |  |  | 26.2% |  |  |
| Cc1cc(-c2cc(OC(=O)c3ccccc3)ccc2Cl)cc2nnc(Nc3ccc(OCCN4CCCC4)cc3)nc12 | -29.5% | inactive | inactive |  | inactive | 0.456 µM (active) |  |  | 115% | inactive |  |
